High-throughput results from PubChem.
Rows were chosen to be rich in hits. Some 4.8% of all compounds tested hit in one or more screens of this group.
SMARCA2 act: SMARCA2 (BRM) function activators, primary screen, cell-based, luminescence, high throughput. MG213 cells, MMTV-luciferase reporter, dexamethasone, overnight. activation, % at 9.1 µM. 1% of 370,000 active. AID 652017, 2013; in the data active = activation above about 7.8%
hgDAF12 agonist: H. glycines DAF-12 receptor agonists, primary screen, cell-based, luminescence, HEK293, GAL4 fusion, UAS-luciferase. Nuclear hormone receptor DAF-12 (Heterodera glycines), GAL4 fusion. HEK293 GAL4-hgDAF12 UAS-luciferase reporter, agonist luminescence; normalized to butyrate control. activation, % at 6.8 µM. 1.8% of 370,000 active;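 active = activation above a cutoff set at the mean of all screened compounds plus 3 SD, cut at about 10% in these data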
DAX1 inh-1: DAX1 (NR0B1) inhibitors, primary screen, cell-based, HEK293, Gal4-DAX1, luciferase luminescence; 0.99% of 340,000 active; HEK293 Gal4-DAX1 luciferase reporter; Nuclear receptor subfamily 0 group B member 1 (Homo sapiens), P51843; inhibition, % at 6.75 µM;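 active = inhibition above the mean over all tested compounds plus 3 SD, cut at about 4.2% in these data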;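 note: inhibition shows as a rise in luminescence from relieved DAX1 repression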
Target sequence (P51843 207-470 limits assumed): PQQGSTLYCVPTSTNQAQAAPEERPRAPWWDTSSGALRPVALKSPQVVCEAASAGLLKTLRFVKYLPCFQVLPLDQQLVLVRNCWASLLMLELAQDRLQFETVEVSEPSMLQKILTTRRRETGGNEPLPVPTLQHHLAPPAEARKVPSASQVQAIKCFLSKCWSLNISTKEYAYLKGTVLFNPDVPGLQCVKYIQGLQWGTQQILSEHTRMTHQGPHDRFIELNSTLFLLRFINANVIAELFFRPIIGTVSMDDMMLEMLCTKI
hcDAF12 agonist: H. contortus DAF-12 nuclear receptor activators, primary screen, cell-based, luminescence, HEK293, lit1-tk-luc reporter. HEK293 hcDAF-12 lit1-tk-luc reporter; 0% DMSO, 100% Δ7-dafachronic acid. activation, % at 6.8 µM. 1.4% of 370,000 active;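 active = activation above the mean of all tested compounds plus 3 SD, cut at about 5.5% in these data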
ssDAF-12 act: S. stercoralis DAF-12 nuclear receptor activators, primary screen, cell-based, luminescence, HEK293, GRIP1 co-expression, lit1-tk-luc | Nuclear hormone receptor DAF-12 (Strongyloides stercoralis) | HEK293 ssDAF-12/GRIP1 lit1-tk-luc reporter; % of 3 µM dafachronic acid response | activation, % at 6.8 µM | 1% of 370,000 active;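 active = activation above the mean over all tested compounds plus 3 SD, cut at about 0.9% in these data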
DAX1 inh-2: DAX1 (NR0B1) inhibitors on StAR promoter, primary screen, cell-based, luminescence, SF-1 (NR5A1), full-length DAX-1; inhibition, % at 6.8 µM; HEK293T StAR-luciferase reporter, SF-1/DAX-1 repression relief; 1.1% of 370,000 active;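 active = inhibition above the mean over all tested compounds plus 3 SD, cut at about 3.6% in these data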;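 note: higher inhibition means more luminescence from relief of DAX-1 repression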
Hits are given with their value.

How did Cc1ccc(N=C2C(=O)Nc3ccccc32)cc1C do in these assays?
SMARCA2 act: inactive; hgDAF12 agonist: inactive; DAX1 inh-1: inactive; hcDAF12 agonist: inactive; ssDAF-12 act: inactive; DAX1 inh-2: inactive

What do the screens show for `Cc1ccc(CNC(=O)CSc2ccsc2[N+](=O)[O-])cc1`?
SMARCA2 act: inactive; hgDAF12 agonist: 10.8; DAX1 inh-1: inactive; hcDAF12 agonist: 6.5; ssDAF-12 act: inactive; DAX1 inh-2: inactive

How did CC(=O)OC12CCCN(C1)/C(=C/c1cccnc1)C2 (stereo not given) do in these assays?
SMARCA2 act: inactive; hgDAF12 agonist: inactive; hcDAF12 agonist: inactive; ssDAF-12 act: inactive; DAX1 inh-2: inactive

Results for O=C1NC(=S)S/C1=C\c1cc(Cl)ccc1Cl ?
SMARCA2 act: inactive; hgDAF12 agonist: inactive; DAX1 inh-1: inactive; hcDAF12 agonist: inactive; ssDAF-12 act: inactive; DAX1 inh-2: 3.7

What do the screens show for `NC(=O)C1CCN(c2nc(-c3ccc4c(c3)CCO4)cs2)CC1`?
hgDAF12 agonist: inactive; hcDAF12 agonist: inactive; ssDAF-12 act: inactive

What do the screens show for `CC(c1c[nH]c2ccccc12)c1c[nH]c2ccc(Br)cc12` (stereo not given)?
SMARCA2 act: inactive; hgDAF12 agonist: inactive; hcDAF12 agonist: 5.6; ssDAF-12 act: inactive; DAX1 inh-2: inactive

Results for CCOc1ccc(-n2c(SC/C=C/c3ccccc3)nnc2-c2cccs2)cc1 ?
SMARCA2 act: inactive; hgDAF12 agonist: inactive; hcDAF12 agonist: inactive; ssDAF-12 act: inactive; DAX1 inh-2: inactive

Results for CCCCNC(=O)C[C@@H]1C(=O)N(Cc2ccc(OC)cc2)/C2=C/CCCCC[C@@]21C(=O)OCC ?
SMARCA2 act: inactive; hgDAF12 agonist: inactive; hcDAF12 agonist: inactive; ssDAF-12 act: inactive; DAX1 inh-2: inactive

Results for C[C@@H]1OC(C2CCCCC2)N(C)[C@H]2C[C@H]3c4cc(-c5ccc6c(c5)OCO6)ccc4CCN3C[C@@H]12 (stereo not given in full) ?
SMARCA2 act: inactive; hgDAF12 agonist: inactive; hcDAF12 agonist: inactive; ssDAF-12 act: inactive; DAX1 inh-2: inactive

What do the screens show for `Cc1nc(NC(=S)NC(=O)c2cccs2)ccc1Br`?
SMARCA2 act: inactive; hgDAF12 agonist: inactive; DAX1 inh-1: inactive; hcDAF12 agonist: inactive; ssDAF-12 act: 1.3; DAX1 inh-2: inactive

How did CC(C)N1CCN(Cc2ccc(-c3ccccc3)cc2)CC1CCO (stereo not given) do in these assays?
SMARCA2 act: inactive; hgDAF12 agonist: inactive; DAX1 inh-1: inactive; hcDAF12 agonist: inactive; ssDAF-12 act: inactive; DAX1 inh-2: inactive

What do the screens show for `COc1ccc2c(c1)CN1CN(CC(C)C)S(=O)(=O)CC21` (stereo not given)?
SMARCA2 act: inactive; hgDAF12 agonist: inactive; hcDAF12 agonist: inactive; ssDAF-12 act: inactive; DAX1 inh-2: inactive

What do the screens show for `c1ccc2c(c1)Cn1c-2nc2ccccc21`?
SMARCA2 act: inactive; hgDAF12 agonist: 13.2; DAX1 inh-1: inactive; hcDAF12 agonist: 6.0; ssDAF-12 act: inactive; DAX1 inh-2: inactive

How did C=CCN1C(=O)[C@@H](CC(=O)N2CCN(C(=O)C3CC3)CC2)[C@]2(C(=O)OC)CCCCC=C12 do in these assays?
SMARCA2 act: inactive; hgDAF12 agonist: inactive; hcDAF12 agonist: inactive; ssDAF-12 act: inactive; DAX1 inh-2: inactive

What do the screens show for `COc1cc2c(cc1OC)C(NC(=O)C(F)(F)F)CNC2=O` (stereo not given)?
SMARCA2 act: inactive; hgDAF12 agonist: 13; DAX1 inh-1: inactive; hcDAF12 agonist: inactive; ssDAF-12 act: inactive; DAX1 inh-2: inactive

How did Cc1ccc(C(=O)NC(=S)Nc2ccccc2N2CCCC2)cc1[N+](=O)[O-] do in these assays?
SMARCA2 act: inactive; hgDAF12 agonist: inactive; DAX1 inh-1: inactive; hcDAF12 agonist: inactive; ssDAF-12 act: 1.4; DAX1 inh-2: inactive

How did Cc1csc(NC(=O)Cn2nc(C)c([N+](=O)[O-])c2C)n1 do in these assays?
SMARCA2 act: inactive; hgDAF12 agonist: inactive; DAX1 inh-1: inactive; hcDAF12 agonist: inactive; ssDAF-12 act: 2.9; DAX1 inh-2: inactive
